# Laboratory results reported in PubChem BioAssay AID485341 (National Center for Advancing Translational Sciences (NCATS), 2010).
# Hit rate of the full screen: of about 330,000 compounds, about 1,700 (0.52%) were called active. Calls come from the whole dose curve; as a rule, active = well fitted inhibition curve with a large enough effect; inconclusive = small, poorly fitted or top-dose-only effect; inactive = no such curve, though single readings can be large or run the other way. What follows is part of a selection rich in actives, with near analogues and random picks from the rest. Where a call stands in place of a potency, no number is given.
# Biological target: Beta-lactamase (Escherichia coli (strain K12)) (UniProt P00811)
# Experiment: qHTS Inhibitors of AmpC Beta-Lactamase (assay without detergent); note: nearly all actives have a fitted effect of over 20% in size
# Details: AmpC nitrocefin hydrolysis, absorbance 480 nm, 0.0001% Triton; series mostly up to 57.1 µM
# Method in brief: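 20 mM phosphate pH 7.0 + 0.01% (detergent screen) or 0.0001% Triton X-100; 5.3 nM AmpC reagent; cpd preinc 15 min RT; nitrocefin (800 uM stock) to start; A480 q20 s × 4 min; Activity was normalised to no-enzyme and no-compound control wells.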
# Potency is the fitted concentration of half-maximal effect.
# Sequence of Beta-lactamase (Escherichia coli (strain K12)) (P00811 whole entry, looked up): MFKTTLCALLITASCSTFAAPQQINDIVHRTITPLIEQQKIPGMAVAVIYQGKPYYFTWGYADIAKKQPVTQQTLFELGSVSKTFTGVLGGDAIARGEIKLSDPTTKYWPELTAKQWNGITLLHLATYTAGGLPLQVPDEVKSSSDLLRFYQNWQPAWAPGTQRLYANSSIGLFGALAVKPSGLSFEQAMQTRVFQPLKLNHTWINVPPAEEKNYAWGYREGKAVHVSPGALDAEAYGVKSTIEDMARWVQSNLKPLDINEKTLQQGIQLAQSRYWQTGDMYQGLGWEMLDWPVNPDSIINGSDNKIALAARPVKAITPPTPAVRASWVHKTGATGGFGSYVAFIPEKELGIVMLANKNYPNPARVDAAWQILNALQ
row,Structure (SMILES),Potency
1,COc1ccc(COC(=O)c2n[nH]c3ccccc23)cc1F,inactive
2,O=C(O)CCN=C1CCc2ccccc2N1,inactive
3,COc1ccccc1N(CC(=O)Nc1ccc(C(F)(F)F)cc1)S(C)(=O)=O,inactive
4,CC(=O)Nc1cccc(C(=O)OCC(=O)Nc2nnc(-c3ccccc3)o2)c1,inactive
5,O=C(O)c1ccc(/C=C2\SC(=S)N(NC(=O)c3ccc(Br)cc3)C2=O)cc1,inactive
6,CCOC(=O)N1CCC(NC(=O)Cn2cc3c(n2)CCCCC3)CC1,35.5 µM (active)
7,Cc1ccc(C(=O)NNc2ncnc3ccccc23)cc1,inactive
8,O=C(CCCn1c(=O)oc2ccccc21)Nc1cccnc1,inactive
9,O=C(OCC1O[C@@H](OC(=O)c2cc(O)c(O)c(O)c2)[C@@H](OC(=O)c2cc(O)c(O)c(O)c2)[C@@H](OC(=O)c2cc(O)c(O)c(O)c2)[C@@H]1OC(=O)c1cc(O)c(O)c(O)c1)c1cc(O)c(O)c(O)c1 (stereo partly drawn),1 µM (active)
10,O=C(O)CN1c2cccc3cccc(c23)S1(=O)=O,inactive
11,Cc1ccc(C(=O)NNC(=O)c2ccc3c(c2)OCCO3)cc1,inactive
12,COc1cccc(/C=N/NC(=O)CNC(=O)c2ccc(S(=O)(=O)N3CCOCC3)cc2)c1OC,inactive
13,COc1cccc(/C=N/NC(=O)c2[nH]nc3c2CCc2ccccc2-3)c1O,5.62 µM (active)
14,CC1CCCN(Cc2nc3c(c(=O)n(C)c(=O)n3C)n2CC(=O)c2ccccc2)C1 (stereo not drawn),inactive
15,Cn1c(-c2ccc(F)cc2)cnc1SCC(=O)NCc1ccco1,inactive
16,CC(=O)c1c(C)c[nH]c1C,inactive
17,COc1ccccc1C(CNC(=O)c1cccc(S(=O)(=O)Nc2ccc(F)cc2)c1)N(C)C (stereo not drawn),inactive
18,CC1=CC2=NC(=O)CC(C)(C(=O)N(CC(=O)NC(C)(C)C)Cc3ccccc3)N2C=C1 (stereo not drawn),inactive
19,O=C(N/N=C/c1cc(Cl)cc([N+](=O)[O-])c1O)C(O)(c1ccccc1)c1ccccc1,10 µM (active)
20,Cc1nnc(SCC2=C(C(=O)O)N3C(=O)C(NC(=O)Cn4nc(C)c(Cl)c4C)C3SC2)s1 (stereo not drawn),inactive
21,Cc1ccc(-n2c(C)cc(C(=O)CSc3nnc4ccccn34)c2C)cc1,inactive
22,CCC[C@H]1CCCC/C=C\CCCC(=O)OCCN1C(=O)OC(C)(C)C,inactive
23,COc1ccc(CSc2nnnn2-c2ccc(O)cc2)cc1F,22.4 µM (active)
24,CC(C)CC(=O)N1CCN(Cc2cccc(Cl)c2)CC1,inactive
25,Cc1ccccc1C(=O)OC1OC(=O)C(Cl)=C1Nc1ccccc1 (stereo not drawn),6.31 µM (active)
26,Cc1ccc(CNC(=O)CC(NC(=O)c2ccccc2)c2ccccc2)cc1 (stereo not drawn),inactive
27,CC(C)Cn1c(CN(Cc2ccccc2)Cc2ccccc2)nc2c1c(=O)n(C)c(=O)n2C,3.55 µM (active)
28,CCC(=O)N(Cc1ccccc1)c1ccccn1,inactive
